According to PubChem BioAssay:

Legend:
[1] = test system: Human papillomavirus type 1a protein E7 (residues 44-93); experiment: small molecules binding HPV E7 44-93 – biochemical, small-molecule microarray, residues 44-93, 635 nm fluorescence, primary screen (AID 1108); conditions: fluorescence 635 nm, higher = more signal;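 further: E7 fragment applied at 1 µg/mL in TBST for 1 h at 4 C; score combines spot fluorescence with its signal to noise ratio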
[2] = hepatitis C replication reporter changes, two-sided – Huh7 cells, luciferase reporter, HCV replication inhibitor project, primary screen (AID 1109); conditions: Huh7 HCV replicon luciferase reporter, 48 h; higher = more signal;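 further: huh7 hepatoma cells harbouring a luciferase neomycin HCV replicon reporter; luciferase luminescence as measure of HCV replicon replication; test concentration not given here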
[3] = biological target: Left-right determination factor 2 (Homo sapiens) (UniProt O00292); experiment: small molecules binding LEFTY2 protein – biochemical, small-molecule microarray, 635 nm fluorescence scan, primary screen (AID 1110); conditions: higher = more signal
[4] = biological target: Calmodulin-1 (Homo sapiens) (UniProt P0DP23); experiment: small molecules binding calmodulin-1 with EGTA – biochemical, small-molecule microarray, Cy5-labelled CALM1, profiling panel (AID 1111); conditions: Cy5-CALM1 binding fluorescence, higher = more signal;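 further: labelled calmodulin applied in Tris saline Tween buffer holding calcium plus EGTA and DTT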
[5] = biological target: Calmodulin-1 (Homo sapiens) (UniProt P0DP23); experiment: small molecules binding Ca-loaded calmodulin-1 – biochemical, small-molecule microarray, Cy5-labelled CALM1, plus calcium, artefact control for SMM control-protein annotation, profiling panel (AID 1112); conditions: Cy5-CALM1 binding fluorescence, higher = more signal;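 further: score merges spot fluorescence with signal to noise from triplicate slides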
[6] = probe aWnt5a binding to arrayed compounds – biochemical, biotinylated probe, 635/667 nm fluorescence, primary screen (AID 1113); conditions: small-molecule microarray, higher = more signal;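 further: score merges 667 nm fluorescence intensity with signal-to-noise per printed feature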
[7] = probe aShh binding to arrayed compounds – biochemical, biotinylated probe, 635/667 nm fluorescence, primary screen (AID 1114); conditions: small-molecule microarray, higher = more signal;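 further: probe is biotin-labelled aShh protein from a stem cell growth factor screen; measures binding of labelled protein to compounds printed on the slide; score merges feature fluorescence at 667 nm with signal-to-noise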
[8] = probe aNog binding to arrayed compounds – biochemical, biotinylated probe, 635/667 nm fluorescence, primary screen (AID 1115); conditions: small-molecule microarray, higher = more signal;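 further: probe is biotinylated aNog protein used at 0.15 µg/mL for 1 h at 4 C; z-score combines 667 nm fluorescence of each spot with its signal to noise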
[9] = biological target: Torsin-1A-interacting protein 1 (Homo sapiens) (UniProt Q5JTV8); experiment: compound microarray binding of lysate hLAP1 – cell lysate, small-molecule microarray, COS7 lysate, 635/667 nm fluorescence, primary screen (AID 1116); conditions: 635 nm fluorescence, higher = more signal
[10] = biological target: Alpha-bungarotoxin (Bungarus multicinctus) (UniProt P60615); experiment: compounds binding labelled alpha-BTX control protein – biochemical, small-molecule microarray, Alexa647 label, 635/667 nm fluorescence, artefact control for SMM control protein annotation, profiling panel (AID 1117); conditions: alpha-BTX-A647 binding fluorescence, higher = more signal
Sequence of Alpha-bungarotoxin (Bungarus multicinctus) (P60615 whole entry, looked up): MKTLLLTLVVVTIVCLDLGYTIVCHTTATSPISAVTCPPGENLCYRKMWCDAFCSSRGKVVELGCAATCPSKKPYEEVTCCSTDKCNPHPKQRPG

Sequence of Torsin-1A-interacting protein 1 (Homo sapiens) (Q5JTV8 whole entry, looked up): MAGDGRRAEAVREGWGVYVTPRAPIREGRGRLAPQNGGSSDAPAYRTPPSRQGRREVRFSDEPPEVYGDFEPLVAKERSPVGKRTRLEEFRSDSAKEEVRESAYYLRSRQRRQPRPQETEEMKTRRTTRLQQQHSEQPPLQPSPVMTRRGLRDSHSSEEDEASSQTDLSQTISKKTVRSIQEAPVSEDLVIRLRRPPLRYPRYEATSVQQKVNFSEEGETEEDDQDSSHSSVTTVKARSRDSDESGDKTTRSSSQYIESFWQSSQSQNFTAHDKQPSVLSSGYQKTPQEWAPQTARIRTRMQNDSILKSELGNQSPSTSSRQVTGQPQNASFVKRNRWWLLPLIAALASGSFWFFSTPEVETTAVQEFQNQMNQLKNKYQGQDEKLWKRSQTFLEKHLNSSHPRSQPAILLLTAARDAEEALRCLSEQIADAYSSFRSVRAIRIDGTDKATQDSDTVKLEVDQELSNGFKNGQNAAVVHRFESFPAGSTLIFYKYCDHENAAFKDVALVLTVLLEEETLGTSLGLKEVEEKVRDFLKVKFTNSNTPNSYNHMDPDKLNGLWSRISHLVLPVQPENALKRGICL
Sequence of Left-right determination factor 2 (Homo sapiens) (O00292 whole entry, looked up): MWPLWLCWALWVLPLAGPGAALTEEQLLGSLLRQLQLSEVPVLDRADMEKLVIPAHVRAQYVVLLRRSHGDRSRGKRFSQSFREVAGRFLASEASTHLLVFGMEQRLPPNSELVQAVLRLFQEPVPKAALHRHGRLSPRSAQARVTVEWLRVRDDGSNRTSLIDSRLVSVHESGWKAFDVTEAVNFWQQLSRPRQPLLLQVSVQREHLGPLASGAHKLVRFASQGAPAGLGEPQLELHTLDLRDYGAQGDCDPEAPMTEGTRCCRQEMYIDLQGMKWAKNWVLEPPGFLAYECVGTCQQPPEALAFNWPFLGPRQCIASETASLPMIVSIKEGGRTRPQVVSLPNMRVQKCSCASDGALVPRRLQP

Compound	composite z-score [1]	z-score [2]	composite z-score [3]	composite z-score [4]	composite z-score [5]	composite z-score [6]	composite z-score [7]	composite z-score [8]	composite z-score [9]	composite z-score [10]
C=CCC(OC(C)=O)[C@@H]1[C@@H](N(Cc2cc3ccccc3o2)C(=O)Cc2ccc(OC)cc2)c2cc(OCCCO)ccc2N1C(=O)c1ccc2ccccc2c1 (stereo not given in full)	0.0806	-0.359	-0.0999	-0.428	0.174	-0.0754	0.0062	-0.125	0.0296	-0.396
COCCOC(=O)N1C(=O)[C@@]2(c3cc(C#CC4=CCCCC4)ccc31)[C@H](C(N)=O)[C@H]1C(=O)O[C@H](c3ccccc3)[C@H](c3ccccc3)N1[C@@H]2c1ccc(O)cc1	1.13	-1.76	0.959	1.16	-0.308	-0.107	-0.0362	-0.0956	0.923	1.51
CN1C(=O)C2C=CC(C(O)c3ccc(F)cc3)N(N(c3ccccc3)c3ccccc3)C2C1=O (stereo not given)	1.11	-0.0952	-0.698	0.49	-0.235	-0.0236	-0.152	-0.55	0.154	0.633
C=CCC(OC(C)=O)[C@@H]1[C@@H](N(Cc2ccc(-c3cccc(C(F)(F)F)c3)o2)C(=O)c2cccc3ccccc23)c2cc(OCCCO)ccc2N1C(=O)Cc1ccc2ccccc2c1 (stereo not given in full)	-0.168	0.395	-0.648	0.0134	0.242	-0.0597	0.123	-0.398	0.0212	0.794
COC(=O)C(CC#Cc1ccc2c(c1)[C@]1(C(=O)N2)[C@H](c2ccc(O)cc2)N2[C@H](c3ccccc3)[C@H](c3ccccc3)OC(=O)[C@H]2[C@@H]1C(=O)N1CCN(c2ncccn2)CC1)C(=O)OC	0.584	-0.305	-0.0195	1.1	-0.0671	-0.0748	-0.0143	0.36	0.683	2.4
CC(C)=CCCC(C)=CC(O)C1C=CC2C(=O)N(c3ccccc3)C(=O)C2N1Nc1ccc(C(C)C)cc1 (stereo not given)	1.45	-0.0821	-0.0675	0.943	0.415	0.163	0.0839	1.6	0.203	0.925
COC(=O)[C@@]1(Cc2ccccc2)[C@H]2c3cc(C(=O)N4CCCC4)n(Cc4ccc(O)c(OC)c4)c3C[C@H]2CN1C(=O)c1ccccc1	1.35	-1.7	-0.943	0.556	0.0466	0.288	1.14	1.11	0.53	-0.142
CCOc1ccc(N2C(=O)CSC2c2cccc([N+](=O)[O-])c2)cc1 (stereo not given)	1.35	-0.343	0.216	0.847	0.615	-0.0383	0.0796	-0.194	0.143	1.5
COc1ccc(NC(=O)O[C@H]2[C@H](OC(=O)c3cc4ccccc4[nH]3)[C@@H](OC(=O)c3cc4ccccc4[nH]3)[C@@H](OC)O[C@@H]2CO)cc1	-0.548	-1.98	0.046	0.467	-0.206	-0.0512	0.0121	-0.0612	1.04	0.243
CCCCCCc1nc(-c2ccc(-c3ccc(Cl)c(Cl)c3)o2)cc2c1[Si](C(C)C)(C(C)C)O[C@H]2c1ccccc1	-0.545	-0.674	-0.0324	-0.365	0.077	-0.264	0.0723	-0.141	-0.741	0.622
CN(C)C(=O)[C@]1(Cc2ccccc2)N=C(c2ccc(OCCCO)cc2)O[C@@H]1c1ccccc1N=[N+]=[N-]	1.4	-2.58	0.357	1.63	0.393	0.0926	0.398	-0.0332	2.01	1.37
COc1ccc(C(=O)Nc2ccc(CN3C(=O)[C@]4(O[C@H](CC(=O)N5CCC[C@H]5CO)[C@@H]([Si](C)(C)c5ccc(OC)cc5)[C@@H]4C)c4ccccc43)cc2)cc1	1.4	-3.86	0.471	0.453	-0.171	-0.0445	0.0639	0.116	1.08	0.748
O=C1O[C@H](c2ccccc2)[C@H](c2ccccc2)N2[C@H]1[C@@H](C(=O)N1CCN(c3ncccn3)CC1)[C@]1(C(=O)Nc3ccc(C#CC4=CCCCC4)cc31)[C@H]2c1ccccc1OCCO	0.379	-1.67	0.818	0.858	-0.198	0.212	0.299	0.998	0.201	1.59
O=C1NC(=O)C2C1C=CC(C(O)c1ccc(I)cc1)N2Nc1ccccn1 (stereo not given)	-0.409	-0.533	0.379	0.532	0.267	0.0136	0.282	0.0403	-0.593	0.636
O=C1C2C=CC(C(O)C=Cc3ccc([N+](=O)[O-])cc3)N(n3cnnc3)C2C(=O)N1Cc1ccccc1 (stereo not given)	1.34	-0.93	-0.368	0.596	-0.143	0.0633	-0.0035	0.977	0.832	1.39
CCCCC(O)C1C=CC2C(=O)N(C)C(=O)C2N1N1CCCCC1 (stereo not given)	1.34	0.0634	0.462	0.0471	-0.665	0.0251	0.156	-0.294	0.893	1.16
C=C(C)[C@@H]1CC=C(C(O)C2C=CC3C(=O)NC(=O)C3N2Nc2ccc(Cl)cc2Cl)CC1 (stereo not given in full)	0.762	-0.537	0.216	2.19	1.21	0.0328	-0.0271	1.61	0.584	2.26
Cc1c(NC(=O)/C(C#N)=C/c2cccc([N+](=O)[O-])c2)c(=O)n(-c2ccccc2)n1C	0.785	-1.44	0.285	0.619	-0.249	-0.0819	-0.0793	-0.346	0.38	0.0071

Compound	composite z-score [1]	z-score [2]	composite z-score [3]	composite z-score [4]	composite z-score [5]	composite z-score [6]	composite z-score [7]	composite z-score [8]	composite z-score [9]	composite z-score [10]
COC(=O)[C@@]1(CCC(=O)OC(C)(C)C)N=C(c2ccc(OCCCO)cc2)O[C@H]1c1ccccc1	0.255	-1.79	-0.211	0.0108	-0.181	-0.0161	0.351	0.711	0.692	0.629
C=CCN1C(=O)[C@]2(O[C@H](CCO)[C@@H]([Si](C)(C)c3ccc(OC)cc3)[C@@H]2C)c2cc(N(C=O)c3ccccc3)ccc21	-0.823	-5.14	-0.155	0.393	0.217	-0.096	0.0684	0.337	0.753	0.607
CCOC(=O)C1=C[C@@H](C(C)C)N(S(=O)(=O)c2ccc(C)cc2)[C@H]1c1ccccc1F	1.34	-2.04	0.605	1.74	0.0462	-0.001	0.116	0.541	1.08	1.39
C=CC[C@]1(C(=O)NCc2ccccc2)N=C(c2ccc(OCCCO)cc2)O[C@H]1c1ccccc1CN=[N+]=[N-]	1.42	-2.42	0.13	0.764	0.358	-0.001	-0.0146	-0.516	0.854	0.361
CS(=O)(=O)CCOC(=O)C1=CC(CCCO)=CC(c2ccc(CN3CCCC3)cc2)N(Cc2cccc(OC(F)(F)F)c2)C=C1C(=O)OCCS(C)(=O)=O (stereo not given)	1.22	-2.99	0.558	0.784	0.217	0.133	0.0434	-0.149	1.17	0.822
CN1C(=O)C2C=CC(C(O)c3c(F)cccc3Cl)N(NC(=O)OC(C)(C)C)C2C1=O (stereo not given)	1.3	-0.28	-0.0662	2.03	0.498	0.0718	-0.167	1.46	2.03	1.35
CC(C)NC(=O)[C@@H]1c2ccccc2C(=O)N(C(C)C)[C@H]1c1ccc(CO)cc1	1.42	-0.152	-0.597	-0.639	-0.128	-0.228	-0.291	-0.196	1.69	-0.558
CO[C@H]1O[C@H](CO)[C@@H](OC(=O)Nc2ccccc2)[C@@H]2OC(=O)[C@@H](Cc3ccc4ccccc4c3)C/C=C/C[C@H](Cc3ccc4ccccc4c3)C(=O)O[C@@H]12	0.601	-2.92	0.0985	0.697	-0.56	-0.006	-0.237	1.3	1.72	0.322
C=C(CCCC)C(=O)CC[C@@H](OC(C)=O)c1ccc(CO)o1	0.0497	-1.21	0.523	-0.854	-1.12	-0.18	-0.206	0.0417	2.04	-0.217
O=C(O)[C@H](Cc1ccccc1)n1cc(-c2ccccc2)nn1	0.52	0.36	0.506	0.14	-0.372	-0.152	-0.237	0.297	0.635	0.327
COCC(=C=CC[C@H](O)c1cccc(OCCO)c1)CCO	1.02	-0.119	0.0075	-0.488	-0.487	-0.127	-0.156	0.0395	-0.0815	-0.113
COc1ccc(C(=O)Nc2cccc(CN3C(=O)[C@]4(O[C@H](CCn5cc(CCO)nn5)[C@@H]([Si](C)(C)c5ccc(OC)cc5)[C@@H]4C)c4ccccc43)c2)cc1	1.31	-5.09	0.785	0.628	-0.0319	-0.0685	-0.0769	0.0471	0.456	0.547
COCCOC(=O)N1C(=O)[C@@]2(c3ccccc31)[C@H](C(N)=O)[C@H]1C(=O)O[C@H](c3ccccc3)[C@H](c3ccccc3)N1[C@@H]2c1ccc(O)cc1	1.37	-0.328	0.113	0.0186	-0.346	-0.199	-0.0769	-0.334	-0.602	-0.364
C=CC[C@]1(C(=O)N2CCOCC2)N=C(c2ccc(OCCCO)cc2)O[C@H]1c1ccccc1N=[N+]=[N-]	1.47	-1.43	0.258	1.47	0.667	0.0839	0.308	1.76	1.9	0.92
COc1ccc([C@H]2OC[C@@H]3CCC(=O)N32)cc1	0.493	0.574	0.556	-0.313	-0.525	-0.18	0.0062	-0.324	0.493	-0.122
CC(C)(C)OC(=O)CC[C@@]1(C(=O)N2CCCCC2)N=C(c2ccc(OCCCO)cc2)O[C@@H]1c1ccccc1	1.44	-1.49	0.0209	1.72	-0.0506	0.168	0.476	0.414	0.774	0.873
[N-]=[N+]=Nc1ccccc1[C@H]1OC(c2ccc(OCCCO)cc2)=N[C@@]1(Cc1ccccc1)C(=O)N1CCOCC1	1.1	-2.37	0.103	2.25	0.937	-0.0748	0.886	0.88	1.32	1.73
